Assay outcomes: PubChem, several laboratories
This is a sample that favours compounds with a hit; in the whole collection about 1.7% have one here.
PriA SSB inh = blocks PriA binding to SSB C-terminal tail | AlphaScreen SSBct-PriA binding, biotinylated peptide | inhibition, % at 33 µM | 0.6% of 430,000 active; in the data active = inhibition mostly above about 37%, no sharp cut-off; inactive = mostly below about 20%;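 also: plate controls were negative control peptide for no effect and reference peptide for full effect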
3CLpro inhibitor = SARS-CoV 3CLpro protease inhibition; P0C6X7; recombinant SARS-CoV 3CLpro, quenched FRET peptide cleavage; inhibition, % at 6 µM; 0.14% of 290,000 active; in the data active = inhibition above about 12%
RecA splice inh = Mtb RecA intein splicing inhibition; 0.75% of 290,000 active; inhibition, % (no concentration beside the values); cell-free RecA intein splicing, fluorescence; P9WHJ3; in the data active = inhibition above about 30%;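 also: 0% = vehicle wells and 100% = reference inhibitor control wells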
CCHFV vOTU inh = CCHFV vOTU protease inhibition; Pep-AMC fluorescence; inhibition, % at 11.5 µM; 0.55% of 370,000 active; in the data active = inhibition above about 30%; also: 0% = vehicle wells with enzyme and 100% = no enzyme wells
VHR inh abs = inhibitors of human VHR1 phosphatase (DUSP3). 0.52% of 290,000 active. P51452. inhibition, % at 13.3 µM. recombinant VHR phosphatase, pNPP absorbance; in the data active = inhibition above about 50%
Target sequence (P51452 whole entry, looked up): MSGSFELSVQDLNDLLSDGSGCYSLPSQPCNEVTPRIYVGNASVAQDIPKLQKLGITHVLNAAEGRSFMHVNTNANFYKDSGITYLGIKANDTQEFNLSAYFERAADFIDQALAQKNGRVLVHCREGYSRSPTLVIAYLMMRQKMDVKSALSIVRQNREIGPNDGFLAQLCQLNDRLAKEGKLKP
* = called active by the depositor; / = no result given; + = active, no number; ! = repeats disagree.

SMILES	PriA SSB inh	3CLpro inhibitor	RecA splice inh	CCHFV vOTU inh	VHR inh abs
COC(=O)c1ccc(C(=O)Nc2nnc(Cc3ccc(S(C)(=O)=O)cc3)o2)cc1	-6	/	/	/	/
CCn1c(SCC(=O)N2CCOc3ccc(C)cc32)nc2c(-c3ccccc3)csc2c1=O	-10	/	/	/	/
Cc1ccc(NC(=O)CN2C(=O)COc3ccccc32)cc1	11	/	/	/	/
c1ccc(-c2nc(-c3ccco3)cs2)nc1	9	3	1	-8	28
Cc1cc(C)nc(SCC(=O)Nc2ccccc2[N+](=O)[O-])n1	12	2	1	-13	12
COc1ccc(CC(=O)Nc2nnc3n2CCCS3)cc1	-6	/	/	/	/
CC(C)(C)OC(=O)N[C@@H](Cc1ccccc1)c1nnc(S(=O)(=O)Cc2ccccc2)o1	/	-4	/	8	20
O=C(CCc1cn2ccccc2n1)NC1CCCc2c1cnn2-c1ccccc1F (centres undefined)	-7	-5	-7	-6	50*
COC(=O)c1ccc(NC(=O)COc2cccc3c2OC(C)(C)C3)cc1	46*!	/	4	-7	/
CC(=O)c1nc(Nc2ccccc2)sc1C	-14	/	/	/	/
CC1CCCN(c2ccc(C(=O)Nc3cccnc3)cc2[N+](=O)[O-])C1 (centres undefined)	22	5	5	-7	52*
Cc1ccc(C(C)CCN2CCC(n3nccc3NC(=O)c3ccccc3)CC2)o1 (centres undefined)	8	-4	3	10	53*
C=CCn1c(-c2ccc(OC)cc2)cnc1SCC(=O)Nc1cccc(Cl)c1	39*	/	/	/	/
N#Cc1nc(COc2ccc(Br)cc2)oc1N1CCCC1	51*	1	-9	16	-22
O=c1cc(-c2ccc(O)cc2)oc2c(-c3c(O)cc(O)c4c(=O)cc(-c5ccc(O)cc5)oc34)c(O)cc(O)c12	-8	/	/	20	/
Cc1cc(=O)[nH]c(-n2nc(C)cc2NC(=O)c2ccc(F)cc2F)n1	5	/	/	/	/
Cc1cccc2sc(NC(=O)Cc3cc(=O)[nH]c(SCc4ccccc4)n3)nc12	0	/	/	/	/
CCOc1cc(/C=N/Nc2ncnc(Cl)c2N)ccc1O	/	-1	-6	6	-4
CCN(CC)CCN(C(=O)c1ccc2ncsc2c1)c1nc2cc(C)cc(C)c2s1	31	/	/	/	/
CCOC(=O)N1CCC(N(CCN(C)C)C(=S)Nc2cc(Cl)cc(Cl)c2)CC1	-3	1	3	-6	4
COc1ccc(OC)c(Nc2nc(CC(=O)O)cs2)c1	-5	/	/	/	/
COc1ccc(C2=Nn3c(nnc3-c3ccccn3)SC2)cc1OC	83*	1	2	9	-13
Cc1cc(C)c2nc(C)cc(NC(=O)COC(C)C)c2c1	-23	/	/	/	/
O=C(Cn1nc2ccc(SCc3ccc(Cl)cc3)nn2c1=O)Nc1ccccc1C(F)(F)F	-8	/	/	/	/
C[n+]1cn(/N=C/c2ccccc2)c2ccccc21	/	0	0	-6	54*
SMILES	PriA SSB inh	3CLpro inhibitor	RecA splice inh	CCHFV vOTU inh	VHR inh abs
Cc1nn(Cc2ccccc2)c(C)c1NC(=O)c1cc(-c2ccco2)on1	-5	-2	-2	7	53*
Cc1ccccc1-c1nc(CSc2nc3c(c(=O)[nH]2)CCC3)c(C)o1	94*	-4	-2	13	-7
COc1ccc(C(=O)CSc2cc(C)[nH]c(=O)n2)cc1	-4	-1	5	17	50*
O=S(=O)(c1cccs1)N1CCN(c2ccc3nncn3n2)CC1	10	/	/	/	/
O=C(c1cccnc1)N1CCc2ccccc2C1	-11	1	1	9	51*
O=[N+]([O-])c1ccccc1Sc1cccc2cccnc12	51	/	/	/	/
O=C(NC1CCCc2c1cnn2-c1ccc(F)cc1F)c1csnn1 (centres undefined)	-3	-5	1	-5	54*
N#Cc1nc(COc2ccc(F)cc2)oc1N1CCCCCC1	111*	/	/	/	/
CC(C)CCNc1nc(-c2ccco2)c2c(c1C#N)CCCC2	12	-1	-3	-2	59*
CCOC(=O)CC(C)=NNc1ccc([N+](=O)[O-])cc1[N+](=O)[O-]	47*	/	/	/	/
O=c1ccc(-c2cccs2)nn1Cc1ccc([N+](=O)[O-])cc1	16	/	/	/	/
CC1(C)CCc2sc(N)nc21	-9	/	/	/	/
O=C(CSc1nccn1-c1cccc(Cl)c1)Nc1ccc(Br)cc1	21	/	/	/	/
CCOc1cc(C(=O)NCc2nnc(SCC(=O)N3CCc4ccccc43)n2-c2cc(OC)ccc2OC)cc(OCC)c1OCC	-3	/	/	/	/
O=C(N/N=C/c1cccc2nccnc12)c1ccncc1	+	-3	-1	5	-10
COP(=O)(OC)c1nc(-c2ccc(C)cc2)oc1N1CCCCC1	51*	-1	-4	-79	-18
COCCN1CCCc2ccc(NS(=O)(=O)c3ccc4c(c3)CCCC4)cc21	45*	/	/	/	/
c1ccc(-c2nc(NC3CCCCC3)c3ccccc3n2)nc1	57*	/	/	/	/
O=C(c1ccco1)N(CCCn1ccnc1)c1nc2ccccc2s1	72*	/	/	/	/
Cc1cccc(N2CCN(C(=O)Cn3cnc4c([nH]c5ccc(C)cc54)c3=O)CC2)c1	-19	/	/	/	/
COc1cccc(-c2nnc3ccc(OCCNC(=O)CC4CCCC4)nn23)c1	-4	/	/	/	/
